# Rows were chosen to be rich in hits. Some 2.6% of all compounds tested hit in one or more screens of this group.
# aDG glyco up: activators of alpha-DG glycosylation, primary screen, uHTS, Pro5-aDG cells, AlphaScreen. alpha-DG glycosylation AlphaScreen (IIH6); 0% Pro5, 100% B10-LARGE cell signal. activation, % at 10 µM. 0.22% of 360,000 active. AID 624168, 2012;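 active = activation of at least 8% versus controls, or a plate z-score of at least 8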;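 also: Pro5 are CHO cells carrying HIG-tagged alpha-DG that lacks glycosylation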
# LGR2 inh: inhibitors of bursicon-induced LGR2 CRE-luciferase signal, primary screen, cell-based, HEK293, CRE-luciferase reporter, bursicon stimulation | bursicon-stimulated, 4 h | 0.35% of 380,000 active | inhibition, % at 9.99 µM;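 active = drop in luminescence signal, shown as inhibition above about 50% in the replicate tests, limit read from the data, passing the limit was not always enough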;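 also: agonist challenge used bursicon conditioned medium at about half maximal strength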
# TROY NFkB inh: inhibitors of TROY-driven NF-kB signaling, primary screen, Q293 LMP1-TROYcd cells, NF-kB luciferase, uHTS. Q293 LMP1-TROYcd NF-kB luciferase reporter, 4 h. inhibition, % at 10 µM. 0.98% of 360,000 active;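 active = compounds whose plate-normalised and pattern-corrected inhibition of the luciferase reporter signal at the single screening dose is 50% or more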
# TWEAK-Fn14 inh: inhibitors of TWEAK-Fn14 signaling, primary screen, luciferase reporter cells, uHTS. AID 1159606, 2016. TWEAK-stimulated Fn14 reporter cells, luciferase luminescence, 8 h. inhibition, % at 10 µM. 2% of 360,000 active; in the data active = inhibition above about 50%
# EBV LMP1 NFkB: EBV LMP1-driven NF-kappaB luciferase reporter inhibitors, primary screen, cell-based, luminescence, single point; LMP1-induced NF-kappaB luciferase reporter cells; inhibition, % at 12.5 µM; 0.69% of 350,000 active; AID 504558, 2011; in the data active = inhibition above about 41%;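 also: 0% = neutral control wells and 100% = reference inhibitor control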
# HSP90 refold inh: HSP90 inhibitors, primary screen, cell lysate, luminescence; Rabbit reticulocyte lysate, luciferase refolding luminescence, 3 h; Heat shock protein HSP 90 (rabbit reticulocyte lysate; luciferase refolding); 0.91% of 290,000 active; inhibition, % at 5.6 µM;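 active = inhibition above the screen-wide mean plus 3 SD, computed separately per campaign, cut at about 16% in these data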;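 also: 0% = DMSO wells and 100% = 60 µM geldanamycin wells; inhibitors lower the luminescence because luciferase stays unfolded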
# aDG conf: alpha-DG glycosylation enhancers, retest, confirmation, single concentration, Pro5-aDG cells. shares compounds with aDG glyco up. IIH6 AlphaLISA; scaled to LARGE-overexpressing B10 cells as 100%. activation, % at 10 µM (by protocol). 17% of 600 active. AID 651671, 2012;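 active = activation of at least 7% in one or more replicates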;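 also: cells exposed to compound for two days before detection; 0% = DMSO-treated Pro5 cells and 100% = DMSO-treated B10-LARGE cells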
# Numbers without * were called inactive; / = no result shown.
SMILES,aDG glyco up,LGR2 inh,TROY NFkB inh,TWEAK-Fn14 inh,EBV LMP1 NFkB,HSP90 refold inh,aDG conf
Cc1cccc(NC(=S)N(CCCN2CCCC2)Cc2cccn2Cc2ccc(Cl)cc2)c1,2.8*,-1,4,0,-1,3,11*
Cc1nc2ccc3nc(NC(=O)C4COc5ccccc5O4)sc3c2s1 (configuration not stated),0,6,1,23,-1,1,/
Cn1c(=N)n(CC(=O)c2ccc(Br)cc2)c2ccccc21,4.8*,-104,14,36,-2,/,6.1*
Cc1ccc2ccc3cccnc3c2n1,3.6*,-21,-30,6,19,7,4.7*
C[C@H](CO)N1C[C@H](C)[C@@H](CN(C)C(=O)Nc2cccc3ccccc23)Oc2c(NS(=O)(=O)c3ccc(F)cc3)cccc2C1=O,/,4,/,/,/,/,/
C[C@H]1CCCCO[C@H](CN(C)C(=O)c2ccccc2)[C@@H](C)CN([C@@H](C)CO)C(=O)c2cc(NC(=O)Nc3ccc(F)cc3)ccc2O1,/,-9,/,/,/,/,/
Cn1c(=N)n(CC(=O)c2ccc(F)cc2)c2ccccc21,3.8*,-2,49,-29,15,7,3
C[C@H]1CN([C@@H](C)CO)S(=O)(=O)c2ccc(C#Cc3ccccc3)cc2O[C@H]1CN(C)C(=O)CN(C)C,/,16,/,/,/,/,/
CC(=O)Oc1c(Cl)cc(N(C(C)=O)S(=O)(=O)c2ccccc2)c2ccccc12,3.1*,15,22,13,/,/,5.6*
C[C@@H]1CN([C@H](C)CO)C(=O)CCCn2nncc2CO[C@@H]1CN(C)C(=O)Nc1ccc(N2CCN(C)CC2)cc1,8.5*,-12,-6,7,-4,/,1
COCC(=O)N1C[C@@H](C)[C@H](OC)CN(C)C(=O)c2ccc(NS(C)(=O)=O)cc2OC[C@H]1C,/,7,/,/,/,/,/
O=C(Nc1ccc(OC(F)(F)F)cc1)c1ccc2nccnc2c1,5.5*,-41,-18,14,-12,-2,0
CC[C@]1(C(=O)OC)[C@H]2C(=O)N(C)C(=O)[C@H]2[C@H]2CN=C(SCc3ccc(C(=O)OC)cc3)N21,5.9*,-10,-13,18,-12,/,1
Cc1nc2cc(NC(=O)c3ccc([N+](=O)[O-])s3)ccc2s1,11*,-28,-32,14,21,0,5.1*
C=CCNCC(=O)N1N=C(c2ccc3ccccc3c2)CC1c1ccc(OC)cc1 (configuration not stated),5.8*,19,3,8,5,7,1
Cc1cc(=O)[nH]c(N2CCOCC2)n1,0,-1,14,5,0,-1,/
C/C(=N\Nc1ncc(Cl)cc1Cl)c1ccc2c(c1)OCO2,13*,-74,12,-47,-10,5,-1
COc1ccc(-c2csc(Nc3ccccn3)n2)cc1OC,0,-54,-47,-4,-48,2,/
Cc1cc(C)cc(NC(=O)C2CCCN(S(=O)(=O)c3c(C)noc3C)C2)c1 (configuration not stated),3.1*,-10,1,-19,-3,3,0
C[C@H]1CN([C@@H](C)CO)C(=O)c2cccc(NS(=O)(=O)c3cn(C)cn3)c2O[C@H]1CN(C)C(=O)Nc1ccc(F)cc1,/,0,/,/,/,/,/
O=C(CCN1N=C(c2ccccc2)CCC1=O)NC1CCCC1,3.0*,22,-3,-18,0,1,-1
C[C@H](CO)N1C[C@H](C)[C@H](CN(C)S(C)(=O)=O)Oc2ccc(NC(=O)CCCN(C)C)cc2CC1=O,/,-7,/,/,/,/,/
CC(=O)Oc1ccc(N(C(C)=O)S(=O)(=O)c2ccc(C)cc2C)c2ccccc12,4.9*,2,17,3,-16,-1,3
CC(C)NC(=O)N(C)C[C@H]1OCCCC[C@H](C)Oc2ccc(NS(=O)(=O)c3ccccc3)cc2C(=O)N([C@@H](C)CO)C[C@H]1C,/,-2,/,/,/,/,/
O=C1C2C3CCC(C3)C2C(=O)N1c1ccc(OS(=O)(=O)c2ccccc2)cc1 (configuration not stated),2.8*,-32,48,49,-23,1,-1
SMILES,aDG glyco up,LGR2 inh,TROY NFkB inh,TWEAK-Fn14 inh,EBV LMP1 NFkB,HSP90 refold inh,aDG conf
O=C(CSc1nnc(SCc2ccccc2)s1)N/N=C/c1c(Cl)cccc1Cl,0,-21,-34,3,13,0,/
C[C@@H]1CN([C@@H](C)CO)C(=O)c2cccc(NC(=O)NC3CCCCC3)c2O[C@@H]1CN(C)S(=O)(=O)c1ccc(F)cc1,/,-17,/,/,/,/,/
CCn1c(SCC(=O)NC2(C#N)CCCCC2)nc2ccccc2c1=O,4.0*,-4,-13,4,3,/,0
C=CCNC(=S)N/N=C(\C)c1ccc(OC)cc1,12*,-27,0,-4,-21,1,1
CCc1c(C(=O)N/N=C/c2ccc(OCc3ccc(F)cc3)c(OC)c2)nnn1-c1nonc1N,3.5*,-14,14,55*,-25,6,2
Cn1c(SCC(=O)N2CCOCC2)nnc1-c1ccncc1,0,12,0,-2,-10,-6,/
CCOC(=O)N/N=C\c1ccc([N+](=O)[O-])s1,6.5*,-3,-24,-6,7,-1,4.7*
Cc1ccc(S(=O)(=O)N2CCOCC2)cc1C(=O)NC1CCCCC1,50*,14,-1,26,5,-2,-1
CN(C)CCCNS(=O)(=O)c1ccc(NC2CCCCCC2)c([N+](=O)[O-])c1,3.3*,13,31,23,17,5,4.9*
Cc1ccc(C(=O)C2CCNCC2)cc1,0,/,-13,-6,-3,0,/
O=C(C[C@@H]1C=C[C@H](NC(=O)Nc2cc(F)ccc2F)[C@H](CO)O1)Nc1ccccc1,/,10,/,/,/,/,/
O=C(N[C@@H]1CCC(=O)N(CC[C@H](Sc2ccc(Br)cc2)c2ccccc2)CC1)OCc1ccccc1,9.1*,11,6,16,10,/,1
CN(CC(=O)Nc1cccc(F)c1)C(=O)c1ccc(N2C(=O)c3ccccc3C2=O)cc1,5.1*,-1,4,-12,4,/,-1
CC(=O)c1c(C)[nH]c(C(=O)OCCCCN2C(=O)c3ccccc3C2=O)c1C,6.9*,/,48,48,20,-1,2
NC(=NC(=O)c1ccc(OC(F)(F)F)cc1)c1ccc(C(F)(F)F)cn1,3.8*,/,22,8,-17,-1,0
COc1cccc(S(=O)(=O)NCc2ccc(C(=O)Nc3cccc(Cl)c3)cc2)c1,4.7*,/,48,60*,-8,6,1
O=C(O)c1cc(C(=O)O)cc(N2C(=O)CSC2=S)c1,0,2,-5,16,1,-6,/
CO[C@@H](CN(C)C(=O)c1cc(Cl)cc(Cl)c1)[C@@H](C)CN(C(=O)Nc1ccc(F)cc1)[C@@H](C)CO,/,5,/,/,/,/,/
CCCN1[C@H](C(=O)NCC)[C@@H](CO)[C@@H]2Cn3c(ccc(-c4ccc(C(=O)N(C)C)cc4)c3=O)[C@@H]21,/,11,/,/,/,/,/

# Bioassay records deposited in PubChem by several laboratories.
